Several values for one entry are separate records, joined by “and”; a condition that tells them apart may be missing. Identical values can stand only once. Records with an inconclusive call do not appear. More than one record can exist for a structure, and the calls need not agree. Activity calls are given as the source filed them. Calls come from the whole dose curve; as a rule, active = well fitted curve in the direction sought with a large enough effect in the repeat runs; inconclusive = weak or mixed curves; inactive = no such curve, though single readings can be large; an effect the other way counts as inactive or inconclusive.
Key:
[1] = qHTS RealTime-Glo MT Cell Viability Assay in HEK293 cells - 40 hour (AID 1224874); settings: RealTime-Glo luminescence; max response: stronger effect = lower value; note: nearly all actives have a fitted effect of over 50% in size; note: potency is the fitted concentration of half-maximal effect
Outline: (§1)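 Cells were seeded together with NanoLuc luciferase and a prosubstrate that viable cells reduce to a luciferase substrate. After a 5 h incubation at 37 C/5% CO2, compounds were added and luminescence was measured repeatedly during 40 h of treatment.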

[2] = A CellTox Green Cytotoxicity Assay to monitor cytotoxicity in HEK293 cells - 24 hour (AID 1224875); note: series mostly up to about 77 µM; nearly all actives have a fitted effect of over 45% in size
Outline: (§2)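 Nonlytic real-time cytotoxicity: HEK293 + CellTox Green reagent plated, 5 h preincubation, pintool compound addition (23 nL in DMSO), 37 C for 40 h, fluorescence measured at successive time points.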

[3] = A CellTox Green Cytotoxicity Assay to monitor cytotoxicity in HepG2 cells - 16 hour (AID 1224876); note: nearly all actives have a fitted effect of over 45% in size
Outline: (§3)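 Read-out is fluorescence of a cyanine dye excluded from live cells that stains DNA of dead HepG2 cells, with signal proportional to cytotoxicity. Plates were read at 0, 8, 16, 24, 32 and 40 h after compound addition.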

[4] = qHTS RealTime-Glo MT Cell Viability Assay in HepG2 cells - 32 hour (AID 1224877); note: nearly all actives have a fitted effect of over 55% in size
Outline: (§4)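 Cells + NanoLuc/prosubstrate dispensed (600 cells/well) → 5 h at 37 C/5% CO2 → compounds in DMSO transferred → 40 h incubation at 37 C, luminescence read at 0, 8, 16, 24, 32, 40 h.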

[5] = A CellTox Green Cytotoxicity Assay to monitor cytotoxicity in HepG2 cells - 24 hour (AID 1224878); note: nearly all actives have a fitted effect of over 45% in size
Outline: as §3

[6] = A CellTox Green Cytotoxicity Assay to monitor cytotoxicity in HepG2 cells - 40 hour (AID 1224879); note: nearly all actives have a fitted effect of over 40% in size; note: potency is the fitted concentration of half-maximal effect
Outline: as §3

[7] = qHTS RealTime-Glo MT Cell Viability Assay in HEK293 cells - 0 hour (AID 1224880); note: top concentration of the series differs between compounds; nearly all actives have a fitted effect of over 45% in size
Outline: as §1

[8] = A CellTox Green Cytotoxicity Assay to monitor cytotoxicity in HEK293 cells - 32 hour (AID 1224881); note: nearly all actives have a fitted effect of over 40% in size
Outline: as §2

[9] = A CellTox Green Cytotoxicity Assay to monitor cytotoxicity in HepG2 cells - 0 hour (AID 1224882); note: nearly all actives have a fitted effect of over 35% in size
Outline: as §3

[10] = A CellTox Green Cytotoxicity Assay to monitor cytotoxicity in HepG2 cells - 32 hour (AID 1224883); note: nearly all actives have a fitted effect of over 50% in size
Outline: as §3

[11] = A CellTox Green Cytotoxicity Assay to monitor cytotoxicity in HEK293 cells - 8 hour (AID 1224884); note: nearly all actives have a fitted effect of over 35% in size; note: potency is the fitted concentration of half-maximal effect
Outline: as §2

[12] = qHTS RealTime-Glo MT Cell Viability Assay in HepG2 cells - 16 hour (AID 1224885); note: nearly all actives have a fitted effect of over 50% in size
Outline: as §4

[13] = qHTS RealTime-Glo MT Cell Viability Assay in HEK293 cells - 24 hour (AID 1224886); note: nearly all actives have a fitted effect of over 50% in size; note: potency is the fitted concentration of half-maximal effect
Outline: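 Tox21 10K qHTS, HEK293, 600 cells/well, RealTime-Glo reagent co-dispensed with cells; 5 h preincubation, compound by pintool, 37 C, luminescence at 0–40 h.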

[14] = qHTS RealTime-Glo MT Cell Viability Assay in HEK293 cells - 8 hour (AID 1224887)
Outline: as §1

[15] = qHTS RealTime-Glo MT Cell Viability Assay in HepG2 cells - 0 hour (AID 1224889); note: nearly all actives have a fitted effect of over 50% in size
Outline: as §4

[16] = A CellTox Green Cytotoxicity Assay to monitor cytotoxicity in HepG2 cells - 8 hour (AID 1224890); note: nearly all actives have a fitted effect of over 45% in size
Outline: as §3

[17] = qHTS assay to identify small molecule antagonists of the estrogen receptor alpha (ER-alpha) signaling pathway using the BG1 cell line in the presence of 0.1 nM 17-beta-estradiol - cell viability counter screen (AID 1259241); note: nearly all actives have a fitted effect of over 40% in size
Outline: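 Following 5 days in phenol red-free medium with charcoal-stripped serum, VM7Luc4E2 cells received test compounds alongside 0.1 nM 17beta-estradiol (final) at 37C for 22 hr. Live cells were then quantified via protease-substrate fluorescence.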

[18] = qHTS assay to identify small molecule antagonists of the androgen receptor (AR) signaling pathway using the MDA cell line in the presence of 0.5 nM R1881 - cell viability counter screen (AID 1259242); note: nearly all actives have a fitted effect of over 45% in size
Outline: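 Counter screen for cytotoxicity run in the same wells as the AR antagonist reporter screen: MDA-kb2 cells were treated 16 hr with test compounds and 0.5 nM R1881, then live-cell protease activity was measured by fluorescence.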

[19] = A CellTox Green Cytotoxicity Assay to monitor cytotoxicity in HEK293 cells - 16 hour (AID 1224888); note: nearly all actives have a fitted effect of over 35% in size
Outline: as §2

[20] = biological target: Androgen receptor (Homo sapiens) (UniProt P10275); assay: qHTS assay to identify small molecule antagonists of the androgen receptor (AR) signaling pathway using the MDA cell line in the presence of 0.5 nM R1881 (AID 1259243); note: nearly all actives have a fitted effect of over 50% in size; note: potency is the fitted concentration of half-maximal effect
Outline: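 Luciferase luminescence is the read-out: compounds are tested for suppressing 0.5 nM R1881-driven MMTV reporter activity in MDA-kb2 cells after 16 hr at 37C.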
% is set by controls: 0 for no effect and ±100 for the full control effect.

Sequence of Androgen receptor (Homo sapiens) (P10275 whole entry, looked up): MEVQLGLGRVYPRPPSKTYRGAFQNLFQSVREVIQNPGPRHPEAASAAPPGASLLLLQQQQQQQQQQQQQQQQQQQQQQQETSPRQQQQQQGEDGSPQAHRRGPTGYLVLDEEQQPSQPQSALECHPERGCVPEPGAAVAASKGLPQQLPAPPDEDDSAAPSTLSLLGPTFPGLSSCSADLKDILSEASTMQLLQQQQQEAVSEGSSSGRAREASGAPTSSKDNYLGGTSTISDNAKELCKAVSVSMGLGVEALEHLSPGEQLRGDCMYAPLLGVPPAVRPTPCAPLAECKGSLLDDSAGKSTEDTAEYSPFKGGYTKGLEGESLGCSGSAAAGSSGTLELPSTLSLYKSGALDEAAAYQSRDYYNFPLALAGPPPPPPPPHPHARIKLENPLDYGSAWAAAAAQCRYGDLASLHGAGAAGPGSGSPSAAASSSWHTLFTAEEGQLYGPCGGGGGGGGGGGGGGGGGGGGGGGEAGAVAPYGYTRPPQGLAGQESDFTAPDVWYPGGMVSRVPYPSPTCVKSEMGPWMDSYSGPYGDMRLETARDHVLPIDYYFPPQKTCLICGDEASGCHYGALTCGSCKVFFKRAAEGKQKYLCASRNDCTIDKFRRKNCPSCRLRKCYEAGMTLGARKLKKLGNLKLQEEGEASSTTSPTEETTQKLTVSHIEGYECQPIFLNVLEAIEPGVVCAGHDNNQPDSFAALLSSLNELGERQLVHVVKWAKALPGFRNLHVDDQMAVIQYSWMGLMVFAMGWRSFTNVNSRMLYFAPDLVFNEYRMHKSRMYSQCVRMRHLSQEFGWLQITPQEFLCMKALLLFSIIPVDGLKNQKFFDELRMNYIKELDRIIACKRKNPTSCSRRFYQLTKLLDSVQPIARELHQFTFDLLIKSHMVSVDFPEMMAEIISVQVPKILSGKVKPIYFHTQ

O=Cc1cccc(Oc2ccccc2)c1
inactive: max response [1] -18.5% and 0.95% | Potency [2] | Potency [3] | outcome [4] | Potency [5] | Potency [6] | outcome [7] | Potency [8] | Potency [9] | Potency [10] | Potency [11] | outcome [12] | Potency [13] | outcome [14] | outcome [15] | Potency [16] | Potency [17] | outcome [18]

Clc1ccc(Cl)cc1
inactive: max response [1] 6.61% and 0.839% | Potency [2] | Potency [3] | outcome [4] | Potency [5] | Potency [6] | outcome [7] | Potency [8] | Potency [9] | Potency [10] | Potency [11] | Potency [13] | outcome [14] | outcome [15] | Potency [16] | Potency [17] | outcome [18]

CC(C)(C)OOC(=O)c1ccccc1
inactive: max response [1] -10.9% and 1.81% | Potency [2] | Potency [3] | outcome [4] | Potency [5] | Potency [6] | outcome [7] | Potency [8] | Potency [9] | Potency [10] | Potency [11] | outcome [12] | Potency [13] | Potency [19] | outcome [15] | Potency [16] | Potency [17] | outcome [18]

O=C1CCCN1
inactive: max response [1] 1.24% and -5.73% | Potency [2] | Potency [3] | outcome [4] | Potency [5] | Potency [6] | outcome [7] | Potency [8] | Potency [9] | Potency [10] | Potency [11] | Potency [13] | outcome [14] | Potency [19] | outcome [15] | Potency [16] | Potency [17] | outcome [18]

CCNc1nc(NC(C)(C)C)nc(SC)n1
active: Potency [1] 27.2 µM | Potency [13] 43.1 µM
inactive: Potency [2] | Potency [3] | outcome [4] | Potency [5] | Potency [6] | outcome [7] | Potency [8] | Potency [9] | Potency [10] | Potency [11] | outcome [12] | outcome [14] | Potency [19] | outcome [15] | Potency [16] | Potency [17] | outcome [18]

c1ccc(-c2ccccc2)cc1
49.4 µM (active) and inactive: Potency [6]
inactive: max response [1] -0.911% and -11.7% | Potency [2] | Potency [3] | outcome [4] | Potency [5] | outcome [7] | Potency [8] | Potency [9] | Potency [11] | outcome [12] | Potency [13] | outcome [14] | outcome [15] | Potency [16] | Potency [17] | outcome [18] | Potency [20]

CC(C)N1C(=O)c2ccccc2NS1(=O)=O
inactive: max response [1] -5.03% and 3.56% | Potency [2] | Potency [3] | outcome [4] | Potency [5] | Potency [6] | outcome [7] | Potency [8] | Potency [9] | Potency [10] | Potency [11] | outcome [12] | Potency [13] | outcome [14] | Potency [19] | outcome [15] | Potency [16] | Potency [17] | outcome [18]

COCCl
22.7 µM (active) and inactive: Potency [11]
inactive: max response [1] -4.66% and 2.93% | Potency [2] | Potency [3] | outcome [4] | Potency [5] | Potency [6] | outcome [7] | Potency [8] | Potency [9] | Potency [10] | outcome [12] | Potency [13] | outcome [14] | Potency [19] | outcome [15] | Potency [16] | Potency [17] | outcome [18] | Potency [20]

O=C(NC(=O)c1c(F)cccc1F)Nc1cc(Cl)c(OC(F)(F)C(F)C(F)(F)F)cc1Cl (configuration not stated)
active: Potency [20] 19.3 µM and 26.6 µM
inactive: max response [1] -33.5% | Potency [2] | Potency [3] | outcome [4] | Potency [5] | Potency [6] | outcome [7] | Potency [8] | Potency [9] | Potency [10] | Potency [11] | Potency [13] | outcome [14] | outcome [15] | Potency [16] | Potency [17] | outcome [18]

C[C@]12CC[C@H]3[C@@H](CC[C@@]45O[C@@H]4C(O)=C(C#N)C[C@]35C)[C@@H]1CC[C@@H]2O
inactive: max response [1] 27.1% and 19.8% | Potency [2] | Potency [3] | outcome [4] | Potency [5] | Potency [6] | outcome [7] | Potency [8] | Potency [9] | Potency [10] | Potency [11] | outcome [12] | Potency [13] | outcome [14] | outcome [15] | Potency [16] | Potency [17] | outcome [18]

Cc1ccc(N)cc1Cl
inactive: max response [1] -5.66% and 1.08% | Potency [2] | Potency [3] | outcome [4] | Potency [5] | Potency [6] | outcome [7] | Potency [8] | Potency [9] | Potency [10] | Potency [11] | outcome [12] | Potency [13] | outcome [14] | Potency [19] | outcome [15] | Potency [16] | Potency [17] | outcome [18]

Clc1ccccc1Cl
inactive and 54.9 µM (active): Potency [6]
inactive: max response [1] 2.45% and -10.4% | Potency [2] | Potency [3] | outcome [4] | Potency [5] | outcome [7] | Potency [8] | Potency [9] | Potency [11] | outcome [12] | Potency [13] | outcome [14] | Potency [19] | outcome [15] | Potency [17] | outcome [18]

CC(C)=C[C@@H]1[C@@H](C(=O)OCc2coc(Cc3ccccc3)c2)C1(C)C
inactive: max response [1] -1.11% and 8.33% | Potency [2] | Potency [3] | outcome [4] | Potency [5] | Potency [6] | outcome [7] | Potency [8] | Potency [9] | Potency [10] | Potency [11] | outcome [12] | Potency [13] | outcome [14] | Potency [19] | outcome [15] | Potency [17] | outcome [18]
